Source: PubChem BioAssay (National Center for Advancing Translational Sciences (NCATS))
Luciferase inh – blocks purified firefly luciferase enzyme activity | P08659 | purified P. pyralis luciferase, luminescence, biochemical | Potency, µM (top dose mostly 115 µM), usual class: inhibitors | 76,000 compounds, 2.5% hits; note: nearly all actives have a fitted effect of over 65% in size
Target sequence (P08659 whole entry, looked up): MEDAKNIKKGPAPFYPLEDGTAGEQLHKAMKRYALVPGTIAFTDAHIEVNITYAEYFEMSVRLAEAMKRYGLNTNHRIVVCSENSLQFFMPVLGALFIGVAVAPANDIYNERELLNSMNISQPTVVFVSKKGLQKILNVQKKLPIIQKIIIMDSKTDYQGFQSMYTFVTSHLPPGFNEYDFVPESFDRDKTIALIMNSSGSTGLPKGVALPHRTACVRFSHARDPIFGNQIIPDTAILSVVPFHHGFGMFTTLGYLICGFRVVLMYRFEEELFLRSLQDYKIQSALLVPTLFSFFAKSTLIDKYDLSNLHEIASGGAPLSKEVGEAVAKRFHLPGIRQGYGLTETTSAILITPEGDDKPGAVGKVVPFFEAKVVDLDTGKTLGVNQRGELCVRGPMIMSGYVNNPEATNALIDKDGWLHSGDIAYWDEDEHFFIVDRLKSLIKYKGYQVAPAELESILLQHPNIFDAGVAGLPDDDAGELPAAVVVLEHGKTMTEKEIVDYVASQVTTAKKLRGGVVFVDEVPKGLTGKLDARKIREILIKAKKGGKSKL
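Cell-free enzyme assay, 10nM P. pyralis luciferase, luciferin and ATP each at 10uM. Inhibition profiled over a 6-point titration, read as luminescence.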
hNpr1 antagonist – antagonists of human natriuretic peptide receptor Npr1 | HEK293 hNpr1 GloSensor cGMP, ANP-stimulated luminescence | P16066 | Potency, µM (series often up to 46.3 µM), for inactives: top-dose activity change, negative = inhibition, usual class: inhibitors | 76,000 compounds, 1.6% hits; calls by dose curve; note: nearly all actives have a fitted effect of over 60% in size
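Compound pre-incubated 30 min at room temperature on GloSensor-loaded HEK293 cells stably carrying hNpr1 and the pGS-40F cGMP biosensor. Stimulation uses hNppA at 0.1 nM final; luminescence is taken at baseline and 20 min post-agonist.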
HEK293 tox – HEK 293 cell cytotoxicity. HEK 293 viability, ATP luminescence (CellTiter-Glo), 48-72 h. Potency, µM (highest dose often 115 µM), without a hit: at the top dose activity change, negative = cytotoxicity, usual class: inhibitors. 94,000 compounds, 6.6% hits. AID 1345083; note: nearly all actives have a fitted effect of over 60% in size
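Cytotoxicity was scored by loss of ATP-coupled luminescence (CellTiter-Glo) in HEK 293 cells. Compound treatment ran 48 or 72 hr at 37 degree Celsius, 5% CO2, 95% humidity.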
NIH3T3 tox – kills NIH 3T3 cells. 94,000 compounds, 4.3% hits. NIH 3T3 viability, CellTiter-Glo ATP luminescence, 48-72 h. Potency, µM (top dose mostly 96.7 µM), inactives show top-dose activity change, negative = cytotoxicity, hits mostly inhibitors; note: nearly all actives have a fitted effect of over 55% in size
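Mouse fibroblast NIH 3T3 cells, 400 per well, received compound via pintool and were incubated for 48 or 72 hr prior to CellTiter-Glo ATP luminescence measurement.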
* hit, by the source's call; i = inactive; ? = inconclusive; · = no result given; [ ] = dose if it differs, or a comment. Shown are actives, neighbours in structure and some others; about 11% of the full set was active somewhere. Unless noted, calls come from the whole dose curve; as a rule, active = well fitted curve in the direction sought with a large enough effect; inconclusive = small, poorly fitted or top-dose-only effect, or another doubt; inactive = no such curve, though single readings can be large; an effect the other way counts as inactive or inconclusive. % is set by controls: 0 for no effect and ±100 for the full control effect; potency is the fitted concentration of half-maximal effect.

SMILES	Luciferase inh	hNpr1 antagonist	HEK293 tox	NIH3T3 tox
COc1cccc(-c2nnnn2[C@H]2CO[C@H]3[C@@H]2OC[C@@H]3NC(=O)c2ccc(N(C)C)cc2)c1	?	16µM*	?	?
O=C(NCc1ccccc1)c1nc2c(o1)CCN(CC1CCCC1)CC2	i	-4%[70.6 µM]	?	?
COc1ccc(C(=O)Nc2ccc(-c3noc([C@@H]4CCCN4Cc4cnc5ccccc5c4)n3)cn2)cc1	?	13µM*	22µM*	28µM*
COc1cc(OC)cc(C(=O)NC2CCCN(c3cc(-c4ccccc4)[nH]n3)C2)c1 (centres undefined)	25µM*	0%	40µM*	?
c1ccc(NCC2CN(Cc3ccccn3)CC23CN(c2ccccc2)C3)cc1 (centres undefined)	i	-1%[70.6 µM]	79µM*	?
O=C1NC(C(=O)Nc2ccccc2)Cn2cccc21 (centres undefined)	i	0%	i	1%
Cc1cc(C(F)(F)F)nn1CC(=O)NCCn1c(C)cnc1C1CCC1	i	-1%	5%	-1%
C=CCn1cc2c3c(cccc31)[C@H](CC(C)C)N[C@H](C(=O)NCc1ccccc1OC)C2	i	-5%[70.6 µM]	40µM*	25µM*
CCC1Oc2ccc(NC(=O)COC)cc2CN(Cc2ccc(Cl)cc2)C1=O (centres undefined)	i	-16%	?	?
COc1cccc(-c2ccc(NC(=O)C3CCCN3C(=O)Cn3cccn3)cc2)c1 (centres undefined)	i	-3%	2%	2%
CO[C@H]1C(=O)N(C(C)C)[C@H]1C1CCN(C(=O)NCc2ccc(C)cc2)CC1	·	·	-15%	-7%
Cc1cccc(-c2noc([C@@H]3Cc4nc[nH]c4CN3)n2)c1	50µM*	-2%[70.6 µM]	-4%[230 µM]	-27%[230 µM]
Cc1cccc(CN2C[C@@H]3C(C(=O)Nc4ccccc4)=NO[C@@H]3C2)c1	i	-28%[70.6 µM]	?	?
OC1(CN2CCN(c3ccc(F)c(Cl)c3)CC2)CCCNC1 (centres undefined)	i	3%	79µM*	?
Cc1noc(-c2ccc(OC3CN(C(=O)c4sccc4C)C3)cc2)n1	i	?	?	?
O=C(Nc1ccc(-c2cccc(F)c2)cc1)C1CCCN1Cc1ccc(CO)o1 (centres undefined)	?	-19%	35µM*	?
O=C1NC(=NC2CCCCC2)C2(CCN(Cc3ccccc3)C2)N1c1cc(F)cc(F)c1 (centres undefined)	·	·	?	32µM*
Cn1ncc2c(C(=O)CCc3ccc(F)cc3)cc(-c3ccc(Cl)cc3Cl)nc21	·	·	35µM*	32µM*
O=C(C1CCN(c2nccc(Nc3ccccc3Cl)n2)CC1)N1CCC(c2ccccc2)CC1	·	·	32µM*	40µM*
O=C(NCc1ccc(F)cc1)C1CCc2nnc(-c3ccc(Cl)cc3Cl)n21 (centres undefined)	·	·	-9%	-7%
CC(C)CC(=O)N1[C@@H](c2ccco2)[C@@H](C(=O)O)C[C@]12CCCCNC2=O	·	·	-6%	?
O=C1CC(c2ccccc2)N(Cc2ccncc2)CCCN(S(=O)(=O)c2cccc(F)c2)CCN1 (centres undefined)	i	-13%	45µM*	?
COc1ccc(-n2nc(C)c([C@@H]3C=C[C@@H](NCc4ccc(N(C)C)cc4)C3)c2C)cc1	22µM*	?	?	?
Cc1cc2cc(C(=O)N(C)Cc3ccc4nsnc4c3)ccc2o1	i	10%	-30%	-29%
O=C(c1ccc(Cl)cc1)N1CCN(c2ccc3nnc(-c4ccccc4)n3n2)CC1	·	·	?	45µM*
SMILES	Luciferase inh	hNpr1 antagonist	HEK293 tox	NIH3T3 tox
CC(=O)NC1CC(c2cc(NCCCOC3CCN(C)CC3)ncn2)C1 (centres undefined)	i	0%	-5%	-16%
O=C(Nc1cccc(C(F)(F)F)c1)c1nnn2c1CN(Cc1ccccc1F)C(=O)CC2	i	-8%	?	?
c1ccc(CN2CCNc3cc(Nc4ccc(N5CCOCC5)cc4)ncc3C2)cc1	i	-11%[70.6 µM]	89µM*	?
c1ccc(CN2CCNc3cnc(-c4ccc(N5CCOCC5)cc4)cc3C2)cc1	20µM*	28µM*	50µM*	?
O=C(C1CCCN(c2nc(-c3ccccc3)nc3c2CCC3)C1)N1CCNCC1 (centres undefined)	i	0%	?	?
Cc1cc(=O)n(CC(=O)Nc2cc(Cl)ccc2C)c(N2CCC(C)CC2)n1	i	?	35µM*	35µM*
COC[C@@H]1CN(C(=O)c2cccc(C)c2)C[C@H]1c1nc(C2CC2)no1	i	2%	-11%	-3%
COc1ccccc1-c1noc(-c2nc(-c3ccncc3)no2)n1	i	-5%	-2%	5%
O=C(Nc1ccnn1C1CCN(C(=O)c2ccc3n[nH]nc3c2)CC1)C1CC1	i	6%	-1%	2%
CN1C(=O)CO[C@H](c2ccc(NC(=O)C3CCCC3)cc2)[C@H]1CO	i	0%[70.6 µM]	-4%[172 µM]	3%[138 µM]
CCNC(=O)N1CCOc2ccc(CCC(=O)NCCOc3ccccc3OC)cc2C1	i	1%	0%	-17%
O=C(Nc1ccc(F)cc1)c1ccc(Cn2ccn3nc4c(c3c2=O)CCCC4)cc1	i	0%	-16%	-22%
COCCN[C@@H]1C[C@@H]2c3[nH]c4ccccc4c3C[C@@H](C(=O)OC)N2[C@H](c2ccc(Cl)c(F)c2)C1	i	?	?	14µM*
Cn1ccc2c(C(=O)NCCc3cnc[nH]3)nc(-c3cccc(CO)c3)cc21	i	-9%[70.6 µM]	?	?
Cc1ccsc1C(=O)N1CCC2(CC1)CC(N(Cc1ccccc1)C1CC1)CCO2 (centres undefined)	i	-26%	40µM*	?
Cc1ccccc1Cc1nc(-c2nnn3c2COC(c2ccc(Cl)cc2)C3)no1 (centres undefined)	i	-18%	-23%	-37%
COc1ccccc1-c1ccc(CN2CCCCC2C(=O)NC(C)C)cc1 (centres undefined)	·	·	79µM*	?
CN1c2cc(C(=O)N3CCN(c4ccc(F)cc4)CC3)ccc2C(=O)N2CCCCCC21 (centres undefined)	i	-13%	45µM*	?
Cc1ccc(C(=O)NC2CCN(c3cnn(CC4CC4)c(=O)c3)CC2)cc1C	i	2%	-27%	-3%
Cc1nc(-c2cccc(Cl)c2)n(CC(=O)Nc2ccc(C(F)(F)F)cc2)c(=O)c1CCO	i	-22%	32µM*	16µM*
Cn1ccnc1-c1cn(CC2(c3ccccc3F)CCCC2)nn1	i	-10%	?	?
O=C(Cn1cccn1)N1CCOC(Cc2cccc(C(F)(F)F)c2)C1 (centres undefined)	i	7%	-2%	4%
CCn1cc(S(=O)(=O)N2CCCCC2c2nc(-c3ccncc3)n[nH]2)cn1 (centres undefined)	i	-11%	7%	5%
COc1ccc([C@H]2C[C@@H](O)[C@@H](O)[C@@H]2NCc2cn(C)c3ccccc23)cc1	i	-24%[70.6 µM]	?	89µM*
CCc1ccc(NC(=O)Cn2c(-c3cccc(Cl)c3)nc(C)c(CCO)c2=O)cc1	i	0%	28µM*	?
